Assay results published in PubChem BioAssay (NCI).
Where “and” joins values, the source holds several entries; their conditions need not be identical. Identical values can stand only once. The panel holds about 79,000 compounds, 15% with a hit somewhere; the sample as a whole holds those more often. Cut-off read from the data, not from the text of the source: active = growth inhibition above about 70%; inactive = the rest.

Assays:
[1] = NCI Yeast Anticancer Drug Screen. Data for the rad50 strain (AID 155);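 note: 0% = growth of vehicle-only cultures of the same strain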; settings: S. cerevisiae rad50 strain growth inhibition, active compounds read high; at 50.0 µM unless noted
Outline: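 Vehicle-treated cultures provide the reference for the growth inhibition reported for compound-exposed, repair-deficient yeast.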

[2] = NCI Yeast Anticancer Drug Screen. Data for the mec2-1 strain (AID 157); settings: S. cerevisiae mec2-1 strain, active compounds read high; at 50.0 µM unless noted
Outline: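 Vehicle-treated cultures served as reference for growth inhibition of compound-exposed mec2-1 yeast.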

[3] = NCI Yeast Anticancer Drug Screen. Data for the sgs1 mgt1 strain (AID 161);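 note: 0% = growth of cultures given vehicle only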; settings: S. cerevisiae sgs1 mgt1 strain, active compounds read high; at 50.0 µM unless noted
Outline: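 Mutant yeast exposed to compound; growth scored against vehicle-only wells.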

[4] = NCI Yeast Anticancer Drug Screen. Data for the cln2 rad14 strain (AID 165);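 note: 0% = growth equal to vehicle treated cultures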; settings: S. cerevisiae cln2 rad14 strain, active compounds read high; at 50.0 µM unless noted
Outline: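 Each compound was tested on cln2 rad14 yeast. Inhibition of growth was calculated against vehicle-exposed controls.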

[5] = NCI Yeast Anticancer Drug Screen. Data for the bub3 strain (AID 167); settings: S. cerevisiae bub3 mutant strain, active compounds read high; at 50.0 µM unless noted
Outline: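 Mutant yeast screening strain plus compound; vehicle-treated cultures serve as the 0% inhibition reference.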

[6] = NCI Yeast Anticancer Drug Screen. Data for the mlh1 rad18 strain (AID 175); settings: S. cerevisiae mlh1 rad18 strain growth inhibition, active compounds read high; at 50.0 µM unless noted
Outline: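 Vehicle-treated cultures served as the reference for growth inhibition in a yeast strain carrying DNA damage repair alterations exposed to each compound.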

Measured: growth inhibition

O=[N+]([O-])c1cccc(/C=C/c2ccnc3ccccc23)c1
inactive: [1] 10.2% | [2] -13.1% | [3] 2.95% | [4] 5.65% | [5] 19.4% | [6] 4.15%

COC(=O)c1cc(OCC#CC#CCOc2ccc(O)c(C(=O)OC)c2)ccc1O
inactive: [1] 3% | [2] -5.8% | [3] 9.65% | [4] -1.2% | [5] -4.15% | [6] 14.1%

O=C(/C(=C/c1ccccc1)c1ccccc1)N1c2ccccc2CC1c1c[nH]c2ccccc12 (stereo not drawn)
inactive: [1] 17.4% | [2] 15.2% | [3] -10.9% | [4] 19.1% | [5] 3.3% | [6] 23.8%

Cc1cccc2c(N3CCN(c4ccccc4)CC3)c3c(nc12)CCCCC3
inactive: [1] 11.4% | [2] -22.7% | [3] -12.3% | [4] -3.05% | [5] 3.2% | [6] -2.7%

COc1ccc(C(=O)CN2CCN(c3ccccc3)CC2)cc1
inactive: [1] 14.7% | [2] -7.05% | [3] 17.1% | [4] -52.6% | [5] 23% | [6] 5.35%

O=CNc1nc[nH]c1-c1noc(=O)[nH]1
inactive: [1] -2.75% | [2] -9.5% | [3] -3.5% | [4] -23.9% | [5] -10.8% | [6] -6.8%

CC(=O)Oc1ccc(Cc2ccccc2)cc1
inactive: [1] 47% | [2] 33.5% | [3] 48.2% | [4] -49.2% | [5] 32.9% | [6] 49.1%

CNC(=O)C1C(=O)NC(=O)C1=C1CCCC1 (stereo not drawn)
inactive: [1] 11.2% | [2] -1.1% | [3] 4.8% | [4] -58.8% | [5] 8.1% | [6] -14.6%

O=C(NCCCl)c1ccc(Cl)c(Cl)c1
inactive: [1] 2.8% | [2] 0.25% | [3] 4.95% | [4] -20.9% | [5] 12.8% | [6] 3.7%

CC1(C)C2CC(O)C1CCC2=O (stereo not drawn)
inactive: [1] -4.15% | [2] -16.2% | [3] -33.8% | [4] 6% | [5] -21% | [6] -35.5%

Nc1c(Cl)ncnc1NCc1ccco1
inactive: [1] 5.25% | [2] -4.2% | [3] -13.8% | [4] -13.8% | [5] -1.05% | [6] -7.85%

CN(C)C(C#CCO)c1ccccc1 (stereo not drawn)
inactive: [1] -30.5% | [2] -13.2% | [3] 1.45% | [4] -3.55% | [5] -9.7% | [6] 4.8%

CC(C)CN(CC(C)C)C(=O)c1ccccc1
inactive: [1] 2.3% | [2] 8.2% | [3] 1.1% | [4] 8.85% | [5] 4.9% | [6] 2.4%

c1ccc(-n2ncnn2)cc1
inactive: [1] -6.5% | [2] -11.3% | [3] -8.55% | [4] -41.1% | [5] 24.4% | [6] -1.75%

CCCCC/C(C=O)=C\c1ccccc1
inactive: [1] 38.5% | [2] 15.8% | [3] 39.5% | [4] -12.2% | [5] 18% | [6] 38%

CSC1N=CNc2c1sc(=S)n2-c1ccccc1 (stereo not drawn)
inactive: [1] -20.8% | [2] 7.75% | [3] 15.9% | [4] -3.9% | [5] -2.85% | [6] -1.85%

Cc1ccc(OCCC(=O)N(C)C)cc1
inactive: [1] 5.05% | [2] 2.9% | [3] -8.25% | [4] -10% | [5] 4.2% | [6] 10.9%

C/C(CC(=O)Nc1ccc(Cc2ccc(Br)cc2)cc1)=N/Nc1ccc([N+](=O)[O-])cc1[N+](=O)[O-]
inactive: [1] 25.1% | [2] 12.6% | [3] 31.3% | [4] 16.5% | [5] 4.1% | [6] 24.7%

O=C1C(O)C(O)C(O)C(O)C1O (stereo not drawn)
inactive: [1] 22.7% and -14.6% | [2] 20.5% and -17.2% | [3] 3.9% and -36.9% | [4] 15.9% and -12.3% | [5] 20.8% and -8.35% | [6] 19.7% and -3.55%

CCOC(=O)C1=C(C(=O)c2ccc(OC)cc2)C(c2ccc([N+](=O)[O-])cc2)C(C(=O)c2ccc(OC)cc2)=C(C(=O)OCC)N1
inactive: [1] 11.1% | [2] 5.8% | [3] 0.1% | [4] 14.1% | [5] 4.95% | [6] -3.25%

O=C(OC(C1COCO1)C(O)C1COCO1)c1ccccc1 (stereo not drawn)
inactive: [1] 5.65% | [2] -8.85% | [3] 9.05% | [4] -1.85% | [5] 28.4% | [6] 17.4%

O=C(Cc1ccccc1)c1ccccc1C(=O)NCc1ccncc1
inactive: [1] 1.7% | [2] 2.05% | [3] 2.25% | [4] -20.5% | [5] 9% | [6] -0.6%

COc1ccc(/C=N/NC(=S)NN)cc1
inactive: [1] -6.6% | [2] 9.1% | [3] 13% | [4] -18.9% | [5] 33.6% | [6] 13.2%

OC1(c2nccc3ccccc23)CCN(CCc2ccccc2)CC1
inactive: [1] 46.5% | [2] 33.4% | [3] 55.8% | [4] 40.5% | [5] 17.9% | [6] 34.8%

C/C(CC(=O)Nc1cc(Cl)c(Cl)cc1Cl)=N\NS(=O)(=O)c1ccc(C)cc1
inactive: [1] -3.05% | [2] -6.8% | [3] 3.35% | [4] -53.9% | [5] -1.2% | [6] 2.75%

O=S(=O)(c1ccc(Cl)cc1)S(=O)(=O)c1ccc(Cl)cc1
inactive: [1] 18.8% | [2] 8.5% | [3] 8.6% | [4] -18.4% | [5] 4.5% | [6] 10.4%

CC(=O)OC1CCC(C(C)(C)C)CC1 (stereo not drawn)
inactive: [1] -12.8% | [2] -41% | [3] -19.2% | [4] 2.5% | [5] -28.2% | [6] -15.8%

C#CCOCC12C=CC(O1)C1C(=O)N(C)C(=O)C12 (stereo not drawn)
inactive: [1] -11.4% and 8.1% | [2] 33.5% and 38.6% | [3] 8.75% and -3.95% | [4] 7.65% and 36.2% | [5] 24.6% and 33.4% | [6] -13.3% and 6.25%

O=C1CC(Cc2n[nH]c3c2CCCC3)CC(=O)N1
inactive: [1] 4.2% | [2] 3.8% | [3] -4.8% | [4] 7.35% | [5] -2.15% | [6] -7.75%

CCC(=O)c1ccc(OC)cc1OC
inactive: [1] -13.6% | [2] 1.25% | [3] -4.8% | [4] -2.05% | [5] 4.4% | [6] -20.1%

O=C1CSC(c2ccc(O)cc2)N1c1nncs1 (stereo not drawn)
inactive: [1] 0.4% | [2] -0.75% | [3] 16.8% | [4] -0.55% | [5] 5.6% | [6] 11.9%

CSCCC(Nc1ccc([N+](=O)[O-])cc1[N+](=O)[O-])C(=O)O (stereo not drawn)
inactive: [1] 9.55% | [2] 7.25% | [3] 34.4% | [4] 18.1% | [5] 17.9% | [6] -18.1%

CN(C)c1ccc(/C=C2\C[N+](C)(C)C/C(=C\c3ccc(N(C)C)cc3)C2=O)cc1
inactive: [1] 6.9% | [2] 3.4% | [3] 9.35% | [4] -2.55% | [5] -3.45% | [6] 32.8%

C=C1CC2C=CC1C2 (stereo not drawn)
inactive: [1] 3.65% | [2] -25.4% | [3] 1.3% | [4] 0.25% | [5] -15.8% | [6] 2.85%

CC1=C2CC3=C(C)C(=O)O[C@H]3C[C@@H](C)[C@@H]2CC1
inactive: [1] 15.2% | [2] 9.9% | [3] 26% | [4] 1.15% | [5] 33.8% | [6] 2.45%

Oc1ccc(-c2nc(-c3cccnc3)c(-c3ccc(F)cc3)[nH]2)cc1
inactive: [1] 5.2% | [2] -13.7% | [3] 12.8% | [4] 8.55% | [5] 12.5% | [6] 57.8%

CCOCNC(=O)NCC(F)(F)C(F)(F)C(F)(F)C(F)(F)C(F)(F)C(F)(F)C(F)(F)F
inactive: [1] -1.55% | [2] -21.5% | [3] -4.6% | [4] -5.5% | [5] -1.65% | [6] 12.9%

Nn1c(CCCl)nc2c(Br)cc(Br)cc2c1=O
inactive: [1] 13.8% | [2] 2.9% | [3] -2.45% | [4] 3.25% | [5] 12.6% | [6] 8.5%
